{"source": "paper PMC8384837", "about": "“Expanding the binding specificity for RNA recognition by a PUF domain”", "data": [{"biological_target": "PUM1 PUF domain R4-TPN (Homo sapiens, UniProt Q14671 828-1176, N971T;H972P;Q975N)", "sequence (Q14671 828-1176 N971T/H972P/Q975N)": "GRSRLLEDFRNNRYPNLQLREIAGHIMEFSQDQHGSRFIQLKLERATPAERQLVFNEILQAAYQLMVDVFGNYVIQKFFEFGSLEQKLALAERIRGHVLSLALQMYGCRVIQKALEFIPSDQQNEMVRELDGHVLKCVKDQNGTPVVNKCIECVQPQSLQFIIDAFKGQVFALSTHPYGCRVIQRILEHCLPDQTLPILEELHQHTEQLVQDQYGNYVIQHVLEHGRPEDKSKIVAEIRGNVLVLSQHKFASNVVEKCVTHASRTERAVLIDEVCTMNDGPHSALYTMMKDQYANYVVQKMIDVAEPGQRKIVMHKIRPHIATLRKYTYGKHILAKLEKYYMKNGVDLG", "test": "yeast three-hybrid, YBZ-1, SC-Leu-His + 0.5 mM 3-AT, 4 days", "details": "tags: N-Gal4 AD-HA kept; label: inside an RPR1-promoter hybrid RNA with tandem MS2 sites; ssRNA", "in_short": "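Pumilio-1 PUF domain libraries, randomized (NNK) at the three base-contacting residues of each repeat, were co-expressed with matching RNA elements from a centromeric plasmid in strain YBZ-1 (LexA–MS2 coat fusion, HIS3 reporter). Transformants were plated on SC-Leu (input) and SC-Leu-His + 0.5 mM 3-AT (selection) for four days, and repeat regions were PCR-amplified and Illumina-sequenced. The interaction score is the log2 change in variant frequency from input to selection, with pseudocount 1 where absent.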", "values": [{"sequence": "GGCUAGAACUAGUGGAUCCCCCGGCGCCCGGCGGCUCGAGCCCGGGUAAGUGUAAAUAGUCUGCAUGCCGCCGGGCGCCAUGCCUGCAGGUCGACUCUAGAAAACAUG", "binding signal": "5.21 log2 enrichment (interaction score)"}, {"sequence": "GGCUAGAACUAGUGGAUCCCCCGGCGCCCGGCGGCUCGAGCCCGGGUAAGUGUACAUAGUCUGCAUGCCGCCGGGCGCCAUGCCUGCAGGUCGACUCUAGAAAACAUG", "binding signal": "4.27 log2 enrichment (interaction score)"}, {"sequence": "GGCUAGAACUAGUGGAUCCCCCGGCGCCCGGCGGCUCGAGCCCGGGUAAGUGUAUAUAGUCUGCAUGCCGCCGGGCGCCAUGCCUGCAGGUCGACUCUAGAAAACAUG", "binding signal": "3.42 log2 enrichment (interaction score)"}]}]}
